What all share (test): Cytotoxic Profiling of Annotated Libraries Using Quantitative High-Throughput Screening (AID 1296008); note: nearly all actives have a fitted effect of over 60% in size
Common to all, as to conditions: Five cell lines viability, CellTiter-Glo ATP luminescence, 48-72 h; max response: hits give low values

Test [1] deals with CRL-7250. In a few lines: (§1)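 Cells exposed to compounds for 48 or 72 hr at 37 degrees Celsius. Viability read as ATP-coupled luminescence with CellTiter-Glo after 10 min at room temperature.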
The subject of test [2] is HEK293. In a few lines: as §1
In test [3] the test system is HaCat. In a few lines:
as §1

For test [4], the system named is KB-3-1. In a few lines:
as §1

In test [5] the test system is NIH3T3. In a few lines: as §1

Each structure is given as a SMILES string. Inconclusive results are not listed. A number with no mark means an inactive call. The source made the active and inactive calls. Calls come from the whole dose curve; as a rule, active = well fitted inhibition curve with a large enough effect; inconclusive = small, poorly fitted or top-dose-only effect; inactive = flat fitted curve, though single readings scatter.
% is set by controls: 0 for no effect and ±100 for the full control effect; potency is the fitted concentration of half-maximal effect.

Regarding `C/C(=C\CC[C@@H](C)[C@H]1CC(O)[C@@]2(C)C3CC[C@H]4C(C)(C)[C@@H](OC5OCC(O)C(O)C5OC5OC(CO)C(O)C(O)C5O)CC[C@@]45C[C@@]35CC(O)[C@]12C)C(=O)O` (stereo not given in full), the max response in test [1] is -2.5%; in test [2], 0.167%; in test [3], -0.726%; in test [4], 6%; in test [5] it was -27.1%.

For `CC1=CC(=O)CC(C)(C)C1/C=C/C(C)O[C@@H]1O[C@H](CO)[C@@H](O)[C@H](O)[C@H]1O[C@@H]1OC[C@](O)(CO)[C@H]1O` (stereo not given in full), the max response in test [1] is -0.149%; in test [2], 1.02%; in test [3], 4.57%; in test [4], 2.75%; in test [5], 3.26%.

Take `C[C@@H]1O[C@@H](O[C@H]2[C@H](O)[C@@H](C(=O)O)O[C@@H](O[C@H]3CC[C@@]4(C)C(CC[C@]5(C)C4CC=C4C6CC(C)(C)CC[C@]6(C(=O)O)CC[C@]45C)C3(C)C)[C@@H]2O[C@@H]2OC[C@@H](O)[C@H](O)[C@H]2O)[C@H](O)[C@H](O)[C@H]1O` (stereo not given in full): the max response is 3.95% in test [1]; -0.663% in test [2]; -12.7% in test [3]; 9.7% in test [4]; 0.526% in test [5].

For the compound `C/C1=C\CCC(C)CCO[C@@H]2O[C@H](CO[C@@H]3OC[C@H](O)[C@H](O)[C@H]3OC1=O)[C@@H](O)[C@H](O)[C@H]2O` (stereo not given in full), the max response in test [1] was -2.22%; in test [2] it was 2.77%; in test [3] it was -12.1%; in test [5], -2.67%. In addition, the compound was called inactive in test [4].

Turning to `C=C1C(=O)O[C@H]2[C@H]1CC/C(C)=C/CC[C@@]1(C)O[C@@H]21`, the max response was -15.8% in test [1]; -18.1% in test [2]; -3.65% in test [3]; -4.28% in test [4]; 0.479% in test [5].

Regarding `O=C(c1ccc2nccnc2c1)N1CCCCC1`, the max response in test [1] is -4.12%; in test [2], -81.1%; in test [3], -44.6%; in test [5] it was -40.7%. The call in test [4] was inactive.

`CCC1C(=O)N(C)c2cnc(Nc3ccc(C(=O)NC4CCC(N5CCN(CC6CC6)CC5)CC4)cc3OC)nc2N1C(C)C` (stereo not given): the Potency in test [1] was 4610 nM (active); in test [2], 5.8 nM (active); in test [3], 36.6 nM (active); in test [4], 5.2 nM (active); in test [5] it was 1640 nM (active).

For the compound `CN[C@H](C(=O)N[C@H](C(=O)N(C)[C@H](/C=C(\C)C(=O)O)C(C)C)C(C)(C)C)C(C)(C)c1ccccc1`, the Potency in test [1] is 5.2 nM (active); in test [2] it was 7.3 nM (active); in test [4], 4.6 nM (active). For the same compound, the max response was -1.54% in test [3] and -50.4% in test [5].

As to `COc1ccc(C(=O)n2c(C)c(Cc3cccc(O[C@@H](C)C(=O)O)c3)c3cc(OC(F)(F)F)ccc32)cc1`, the max response was -19.1% in test [1]; -1.86% in test [2]; -6.22% in test [3]; 0.537% in test [4]; 2.93% in test [5].

Consider `C[C@@H]1CC[C@]2(C(=O)O[C@@H]3O[C@H](CO)[C@@H](O)[C@H](O)[C@H]3O)CC[C@]3(C)C(=CCC4[C@@]5(C)C[C@@H](O)[C@H](O)[C@](C)(C(=O)O)C5CC[C@]43C)[C@@H]2[C@]1(C)O` (stereo not given in full), for which the outcome in test [1] and in test [3] was inactive. Also, the results for the max response in test [2], in test [4] and in test [5] were 2.11%, 5.29% and 0.619%, respectively.

In the case of `COc1cc2c(cc1O)CC[C@H]1[C@@H]2CC[C@]2(C)[C@H](O)CC[C@@H]12`, the Potency in test [1] is 14600 nM (active); in test [2], 1030 nM (active); in test [3], 580 nM (active); in test [4], 1640 nM (active); in test [5] it was 820 nM (active).

`Cc1cc(C(N)=O)ccc1-n1c(CCC(=O)O)ccc1-c1ccc(-n2ccnc2)cc1`: the max response in test [1] was 1.88%; in test [2], -3.97%; in test [3], -1.63%; in test [4], 7.2%; in test [5], -2.74%.

As for `COC1CC(O[C@H]2CC[C@@]3(C)C(CCC4C3[C@H](OC(C)=O)[C@@H](OC(=O)/C=C/c3ccccc3)[C@]3(C)C(C(C)=O)CC[C@]43O)C2)OC(C)C1OC1CC(OC)C(OC2CC(OC)C(OC3OC(C)C(OC4OC(CO)C(O)C(O)C4O)C(OC)C3O)C(C)O2)C(C)O1` (stereo not given in full), the max response in test [1] was -13.2%; in test [2], -13.6%; in test [3], -18.9%; in test [4], -0.895%; in test [5] it was -9.54%.

In the case of `C[C@@H]1[C@H]2[C@H](O[C@@H]3O[C@H](CO)[C@@H](O)[C@H](O)[C@H]3O)OC=C(C(=O)O)[C@H]2C[C@@H]1O`, the compound was classed as inactive in test [1]. In addition, the max response in test [2] is -5.11%; in test [3], -4.56%; in test [4] it was -0.849%; in test [5], -4.16%.

For `C[C@@H]1O[C@@H](O[C@@H]2[C@@H](O[C@@H]3O[C@@H](C)[C@H](O[C@@H]4OC[C@H](O)[C@H](O[C@@H]5OC[C@@H](O)[C@H](O)[C@H]5O)[C@H]4O)[C@@H](O[C@@H]4OC[C@](O)(CO)[C@H]4O)[C@H]3O)[C@H](OC(=O)[C@]34CCC(C)(C)C[C@H]3C3=CCC5[C@@]6(C)C[C@H](O)[C@H](O[C@@H]7O[C@H](CO[C@@H]8OC[C@H](O)[C@H](O)[C@H]8O)[C@@H](O)[C@H](O)[C@H]7O)C(C)(C)C6CC[C@@]5(C)[C@]3(C)C[C@H]4O)OC[C@H]2O)[C@H](O)[C@H](O)[C@H]1O` (stereo not given in full), the compound was classed as inactive in test [1]. Moreover, the max response in test [2] is 0.0429%; in test [3], 0.757%; in test [4] it was 9.59%; in test [5], 0.953%.

The record behind these values is PubChem BioAssay (NCATS).
